This excerpt belongs to a sample that is enriched for hits.
IL-1B inflam inh: qHTS for Inhibitors of Inflammasome Signaling: IL-1-beta AlphaLISA Primary Screen | THP-1 LPS/ATP IL-1B secretion, AlphaLISA, 16 h; stronger effect = lower value | activity change, % at 57.5 µM | 360,000 tested, 4.7% active | AID 743279, 2014; in the data active = activity change below about -50%; inconclusive = mostly about -30% to -49%
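Secreted IL-1B measured by AlphaLISA bead assay after 16 h compound exposure of THP-1 cells; compounds (final up to 57.5 uM) added 1 h before LPS (250 ng/mL) and ATP (1.25 mM) stimulation; lower signal means less secretion.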
DT40 TDP1 no CPT: qHTS for Inhibitors of human tyrosyl-DNA phosphodiesterase 1 (TDP1): qHTS in cells in absence of CPT. Potency, µM (titrated, usually from 46.2 µM), for inactives: at the highest dose activity change, negative = growth inhibition, actives largely listed as inhibitors. DT40 Tdp1-/- hTDP1 cells, no CPT, ATP luminescence, 48 h. 420,000 tested, 15% active; also: potency is read from the fitted curve at half-maximal effect; nearly all actives have a fitted effect of over 55% in size
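Chicken DT40 Tdp1-/- cells complemented with human TDP1, screened without camptothecin (DMSO vehicle only), 400 cells/well. Compounds pin-transferred, cells incubated at 37 °C for at least 48 hr. Growth read as ATP-dependent luminescence (CellTiter-Glo, 30 min at RT).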
DT40 TDP1 CPT: qHTS for Inhibitors of human tyrosyl-DNA phosphodiesterase 1 (TDP1): qHTS in cells in presence of CPT; chicken DT40 Tdp1-/-;hTDP1 cells + 20 nM CPT, ATP luminescence, 48 h; Potency, µM (titrated, usually from 46.2 µM), without a hit: at the highest dose activity change, negative = growth inhibition, most hits filed as inhibitors; 420,000 tested, 12% active; AID 686979, 2013; also: potency is read from the fitted curve at half-maximal effect; nearly all actives have a fitted effect of over 55% in size
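Chicken DT40 Tdp1-/- cells stably complemented with human TDP1 were seeded at 400 cells/well in medium containing 20 nM camptothecin, exposed to pin-transferred compounds, and grown at 37 °C for at least 48 hr. Viability was read as ATP luminescence.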
12-LOX inh: Primary qHTS assay for inhibitors of human arachidonate 12S-lipoxygenase (ALOX12): Round 2. Polyunsaturated fatty acid lipoxygenase ALOX12 (Homo sapiens), P18054. purified 12hLO, xylenol orange hydroperoxide absorbance. Potency, µM (doses to about 108 µM), for inactives: at the highest dose activity change, negative = inhibition, hits mostly inhibitors. 580,000 tested, 1.1% active. AID 1671190, 2021; also: potency is read from the fitted curve at half-maximal effect
Target sequence (P18054 whole entry, looked up): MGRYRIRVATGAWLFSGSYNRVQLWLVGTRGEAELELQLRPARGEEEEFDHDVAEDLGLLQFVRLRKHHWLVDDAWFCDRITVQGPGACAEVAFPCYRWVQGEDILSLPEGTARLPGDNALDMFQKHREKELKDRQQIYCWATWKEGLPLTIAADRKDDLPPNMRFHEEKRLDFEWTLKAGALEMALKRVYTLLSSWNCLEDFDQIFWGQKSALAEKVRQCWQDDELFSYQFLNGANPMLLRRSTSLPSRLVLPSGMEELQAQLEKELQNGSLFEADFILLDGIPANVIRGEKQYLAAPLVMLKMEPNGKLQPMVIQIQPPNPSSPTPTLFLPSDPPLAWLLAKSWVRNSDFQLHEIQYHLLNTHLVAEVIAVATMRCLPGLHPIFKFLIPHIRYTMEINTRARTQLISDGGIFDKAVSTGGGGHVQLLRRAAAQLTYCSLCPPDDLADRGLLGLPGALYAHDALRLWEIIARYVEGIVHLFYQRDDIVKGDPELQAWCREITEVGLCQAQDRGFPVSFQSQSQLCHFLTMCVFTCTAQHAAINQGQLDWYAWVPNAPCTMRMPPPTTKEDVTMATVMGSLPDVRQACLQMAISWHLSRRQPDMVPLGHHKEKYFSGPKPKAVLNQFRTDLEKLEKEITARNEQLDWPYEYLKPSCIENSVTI
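Hydroperoxide product was detected by ferrous iron/xylenol orange as the 573 to 405 nm absorbance ratio. Arachidonic acid at 40 uM (final) was turned over for 30 min at room temperature by 150 nM human 12hLO, pH 7.0 Hepes buffer, after 15 min compound preincubation.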
HT1080NT lethal: qHTS for induction of synthetic lethality in tumor cells producing 2HG: qHTS for the HT-1080-NT fibrosarcoma cell line; HT-1080-NT fibrosarcoma viability, CellTiter-Glo ATP luminescence, 48 h; Potency, µM (series often up to 46.1 µM), inactives show at the top dose activity, negative = less viability, hits mostly cytotoxic; 360,000 tested, 1.6% active;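 also: NT is the 2HG producing partner of a matched IDH1 knockdown line; potency is read from the fitted curve at half-maximal effect; 0% = DMSO-treated cells and -100% = media-only wells without cells; nearly all actives have a fitted effect of over 55% in size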
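Viability by CellTiter-Glo luminescence after 48 h compound exposure at 37C of HT-1080-NT cells (750/well, RPMI, 5% FBS). % activity scaled between DMSO wells and medium-only wells, then curve-fitted and categorized by curve class.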
HT1080 IDH1KD tx: qHTS for induction of synthetic lethality in tumor cells producing 2HG: qHTS for the HT-1080-IDH1KD cell line | HT-1080 IDH1 knockdown viability, ATP luminescence, 48 h | Potency, µM (series often up to 46.1 µM), without a hit: at the highest dose activity, negative = toxicity, actives largely listed as cytotoxic | 360,000 tested, 2% active;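 also: potency is read from the fitted curve at half-maximal effect; 0% = DMSO wells and -100% = cell-free medium wells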
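Knockdown cells (IDH1KD HT-1080) received compounds 2 h after plating at 750 cells/well and were kept 48 h at 37 °C in 5% FBS RPMI. A CellTiter-Glo luminescence read gave % activity for curve fitting.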
Active calls of the source: *. Unless noted, calls follow the shape of the dose curve; as a rule, active = well fitted curve in the direction sought with a large enough effect; inconclusive = small, poorly fitted or top-dose-only effect, or another doubt; inactive = no such curve, though single readings can be large; an effect the other way counts as inactive or inconclusive. Unless noted, % is scaled to controls: 0 for no effect and ±100 for the full control effect.

Results for O=[N+]([O-])c1ccc(S(=O)(=O)Nc2ccccc2-n2cccn2)cc1 ?
12-LOX inh: 20%

What do the screens show for `BrC(=C\c1ccccc1)/C=N/N1CCN(Cc2ccccc2)CC1`?
IL-1B inflam inh: -20; DT40 TDP1 no CPT: 3.3µM*; DT40 TDP1 CPT: 1.8µM*; 12-LOX inh: -5%; HT1080NT lethal: -5%; HT1080 IDH1KD tx: -16%

How did CC(NS(C)(=O)=O)C(=O)O (centres undefined) do in these assays?
12-LOX inh: 9%

What do the screens show for `Cc1nc2c(s1)CCCC2NC(=O)c1cc(-c2ccc(F)cc2)n[nH]1` (centres undefined)?
12-LOX inh: 18%

Results for CCOc1cc(CNc2ccc(O)cc2)cc(Cl)c1OCc1ccccc1 ?
DT40 TDP1 no CPT: 16µM*; DT40 TDP1 CPT: 21µM*; 12-LOX inh: 116%

Results for Cc1ccc(OCCn2c(C3CC(=O)N(Cc4ccccc4)C3)nc3ccccc32)cc1 (centres undefined) ?
IL-1B inflam inh: -22; DT40 TDP1 no CPT: 15µM*; DT40 TDP1 CPT: inconclusive; 12-LOX inh: inconclusive; HT1080NT lethal: -23%; HT1080 IDH1KD tx: -22%

Results for O=C1C(Cl)=C(N2CCCCC2)C(=O)N1c1ccccc1Cl ?
IL-1B inflam inh: 41; DT40 TDP1 no CPT: -24%; DT40 TDP1 CPT: inconclusive; 12-LOX inh: -14%; HT1080NT lethal: 2%; HT1080 IDH1KD tx: 8%

What do the screens show for `O=C(Nc1ccc2c(c1)OCO2)c1cc(C2CCCCN2S(=O)(=O)c2ccccc2)on1` (centres undefined)?
IL-1B inflam inh: -25; DT40 TDP1 no CPT: inconclusive; DT40 TDP1 CPT: 16µM*; 12-LOX inh: 5%; HT1080NT lethal: -13%; HT1080 IDH1KD tx: -1%

How did C[C@H](CO)N1C[C@H](C)[C@@H](CN(C)C(=O)Nc2ccc(C(F)(F)F)cc2)Oc2ccc(NC(=O)C3CCCCC3)cc2C1=O do in these assays?
IL-1B inflam inh: -53*; DT40 TDP1 no CPT: inconclusive; DT40 TDP1 CPT: inconclusive; 12-LOX inh: -20%; HT1080NT lethal: -3%; HT1080 IDH1KD tx: -2%

How did CCOC(=O)c1ccc(NC(=O)CCc2c(C)nc3c(c(C)nn3C(C)(C)C)c2C)cc1 do in these assays?
DT40 TDP1 no CPT: 18µM*; DT40 TDP1 CPT: 16µM*; 12-LOX inh: -16%

What do the screens show for `CN(Cc1ccc(OC(F)F)cc1)C(=O)c1ccc(S(=O)(=O)N(C)c2ccccc2)cc1`?
IL-1B inflam inh: -18; DT40 TDP1 no CPT: -14%; DT40 TDP1 CPT: inconclusive; 12-LOX inh: 5%; HT1080NT lethal: -11%; HT1080 IDH1KD tx: -5%

What do the screens show for `Cc1ccn(CC(=O)N2C[C@@H](COCC3CC3)[C@H](c3ccccn3)C2)n1`?
12-LOX inh: 24%

Results for COc1ccc(C=C2CS(=O)(=O)CC(=Cc3ccc(OC)cc3)C2=O)cc1 ?
IL-1B inflam inh: -107*; DT40 TDP1 no CPT: 1.3µM*; DT40 TDP1 CPT: 1.8µM*; 12-LOX inh: inconclusive; HT1080NT lethal: inconclusive; HT1080 IDH1KD tx: 3.7µM*

What do the screens show for `Cc1cc2ccccc2n1CC(=O)NCCCCCC(=O)O`?
12-LOX inh: -4%

Results for O=S(CCCOc1ccc(F)cc1)Cc1ccc(F)cc1 (centres undefined) ?
12-LOX inh: -53%

Bioassay records: PubChem, National Center for Advancing Translational Sciences (NCATS)
